KinaseGlo FLuc: Counterscreen for Luciferase (Kinase-Glo TM) Inhibition. Luciferin 4-monooxygenase (Photuris pensylvanica), Q27757. Kinase-Glo luciferase, ATP luminescence, 8 min. Potency, µM (highest dose often 38.3 µM), for inactives: top-dose activity change, negative = inhibition, hits mostly inhibitors. 200,000 compounds, 0.28% hits. AID 1379, 2008; further: on the % scale 0 is the no-effect control and ±100 the full control effect; nearly all actives have a fitted effect of over 60% in size
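Compound is pinned into ATP-containing buffer (10 uM ATP, imidazole pH 7.2, 7 mM MgCl2). Kinase-Glo luciferase reagent is then added. Light output is recorded following an 8-min room-temperature incubation.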
ELG1 genotoxic: qHTS screen for small molecules that induce genotoxicity in human embryonic kidney (HEK293T) cells expressing luciferase-tagged ELG1; HEK293T ELG1-luciferase reporter, luminescence, 16 h; Potency, µM (highest dose often 46 µM), without a hit: at the top dose activity change, positive = activation, hits mostly activators; 330,000 compounds, 1.3% hits; further: % of control where 0% means no effect; nearly all actives have a fitted effect of over 60% in size
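Luminescence read-out: rising ELG1-luciferase signal, reflecting elevated ELG1 protein under genetic stress, flags genotoxic compounds. Cells were treated for 16 hr at 37 °C before ONE-Glo detection.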
Rab9 prom act: qHTS Assay for Rab9 Promoter Activators | 320,000 compounds, 2.8% hits | Potency, µM (top dose mostly 9.22 µM), inactives show at the top dose activation, negative = inhibition, usual class: activators | Huh7 Rab9 promoter-luciferase reporter, luminescence, 24 h; further: % of control where 0% means no effect; nearly all actives have a fitted effect of over 60% in size
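Steps: seed 1500 Huh7 Rab9-luc cells per well, rest 2 h at 37 °C; add compound in DMSO; incubate 24 h; add luciferase reagent, 10 min ambient; read luminescence.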
SMN2 splice up: qHTS Assay for Enhancers of SMN2 Splice Variant Expression. HEK293 SMN2-luciferase splicing reporter, luminescence, 30-36 h. Potency, µM (titrated, usually from 46.1 µM), without a hit: top-dose activity change, positive = activation, most hits filed as activators. 210,000 compounds, 2.8% hits. AID 1458, 2008; further: % of control where 0% means no effect; nearly all actives have a fitted effect of over 55% in size
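HEK293 cells carry an SMN2 […]–luciferase reporter in which exon 7 inclusion puts luciferase in frame. Cells were plated 10-12 h before compound addition, then incubated 30-36 h at 37C. ONE-Glo luminescence was read; sodium butyrate at 4.5 mM final served as control.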
NPC1 prom act: qHTS Assay for NPC1 Promoter Activators; Huh7 NPC1 promoter luciferase reporter, 24 h; Potency, µM (highest dose often 9.22 µM), for the others: at the highest dose activation, most hits filed as activators; 320,000 compounds, 2.4% hits; AID 485313, 2010; further: % of control where 0% means no effect; nearly all actives have a fitted effect of over 60% in size
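In 1536-well qHTS, Huh7 cells harboring an NPC1 promoter–luciferase construct received compound for 24 h; activation was quantified by luminescence following luciferase reagent addition.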
FLuc counter: qHTS profiling assay for firefly luciferase inhibitor/activator using purifed enzyme and Km concentrations of substrates (counterscreen for miR-21 project). purified FLuc, Km substrates, luminescence inhibition. Potency, µM (titrated, usually from 57.5 µM), for the others: top-dose activity change, negative = inhibition, most hits filed as inhibitors. 360,000 compounds, 6.9% hits. AID 588342, 2011;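 further: plate controls were vehicle for no effect and reference inhibitor for full effect; nearly all actives have a fitted effect of over 55% in size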
Target sequence (P08659 whole entry, looked up): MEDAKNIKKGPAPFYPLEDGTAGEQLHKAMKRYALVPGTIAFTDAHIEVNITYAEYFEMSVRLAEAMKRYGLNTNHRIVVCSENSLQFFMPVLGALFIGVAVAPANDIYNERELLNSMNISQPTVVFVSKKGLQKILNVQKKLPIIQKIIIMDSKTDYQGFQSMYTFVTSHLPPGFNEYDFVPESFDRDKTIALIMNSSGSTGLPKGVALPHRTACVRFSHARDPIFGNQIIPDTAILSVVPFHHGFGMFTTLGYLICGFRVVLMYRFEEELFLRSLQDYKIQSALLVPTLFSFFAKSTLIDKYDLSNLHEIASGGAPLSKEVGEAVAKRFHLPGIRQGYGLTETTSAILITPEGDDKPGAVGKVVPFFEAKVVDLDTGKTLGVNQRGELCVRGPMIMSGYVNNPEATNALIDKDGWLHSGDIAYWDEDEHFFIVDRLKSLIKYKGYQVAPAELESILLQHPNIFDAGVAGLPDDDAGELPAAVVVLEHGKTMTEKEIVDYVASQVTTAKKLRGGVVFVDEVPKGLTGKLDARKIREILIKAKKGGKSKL
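Biochemical qHTS of compounds, final roughly 60 µM downward over six points, against 10 nM purified firefly luciferase using Km concentrations of substrates (10 uM D-luciferin, 10 uM ATP) in Tris acetate pH 7.5 buffer; luminescence output.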
Active calls of the source: *. Shown are actives, neighbours in structure and some others; about 7.5% of the full set was active somewhere. The call rests on the fitted dose curve; in most records, active means well fitted curve in the direction sought with a large enough effect; inconclusive means small, poorly fitted or top-dose-only effect, or another doubt; inactive means no such curve, though single readings can be large; an effect the other way counts as inactive or inconclusive. Potency means the concentration at half of the fitted maximal effect.

Nc1nn(-c2ccccc2)nc1C(=O)OCc1ccccc1 was read as ELG1 genotoxic inconclusive, Rab9 prom act 18.1%, SMN2 splice up 29.8%, NPC1 prom act 12.9% and FLuc counter 15.1µM*.
`O=C(CSc1ncccn1)N/N=C/c1ccc2c(c1)OCO2` gave ELG1 genotoxic inconclusive, Rab9 prom act inconclusive, NPC1 prom act 26.2% and FLuc counter 10.7µM*.
Screening COc1cc(S(=O)(=O)NCCc2c(C)[nH]c3ccc(C)cc23)ccc1Br returned FLuc counter 1.3%.
Screening Cc1ccccc1NC(=O)CSc1nc2nccnc2c(=O)n1CCc1c[nH]c2ccccc12 returned FLuc counter 1.6%.
Screening CC(=O)Cc1nsc(NC(=O)c2ccc(-c3cc(C(F)(F)F)ccc3Cl)o2)n1 returned KinaseGlo FLuc -3.4%, ELG1 genotoxic -11.6%, Rab9 prom act -15.9%, SMN2 splice up inconclusive, NPC1 prom act -14.5% and FLuc counter -17.8%.
Screening CCN1CCN(Cc2ccc(NC(=O)c3ccc(C)c(NC(=O)C(=O)c4c[nH]c5ccccc45)c3)cc2C(F)(F)F)CC1 returned ELG1 genotoxic -13.8%, Rab9 prom act -4.9%, NPC1 prom act -1.3% and FLuc counter inconclusive.
`CCOC(=O)c1c(C)[nH]c(C(=O)OCc2ccccc2)c1C` gave ELG1 genotoxic 1.83µM*, Rab9 prom act 0.631µM*, NPC1 prom act 1.26µM* and FLuc counter 2.13µM*.
COc1cccc(-c2ocnc2C(=O)Nc2ccc3c(c2)CCC3)c1 was read as ELG1 genotoxic 16.3%, Rab9 prom act 9.1%, NPC1 prom act -1.3% and FLuc counter 19µM*.
Screening CCCC(=O)Nc1nnc(S(=O)(=O)N2CCCC2)s1 returned ELG1 genotoxic -1.4%, Rab9 prom act -1.0%, NPC1 prom act -8.6% and FLuc counter -1.0%.
Screening COc1ccccc1C(=O)Nc1nnc(S(=O)(=O)N2CCCCC2)s1 returned ELG1 genotoxic 3.5%, Rab9 prom act 2.5%, NPC1 prom act -0.3% and FLuc counter -9.8%.
`CCC(CC)c1nn2c(=O)cc(COc3ccc(NC(=O)c4cccc(C)c4)cc3)nc2s1` gave SMN2 splice up 5.6% and FLuc counter 3.0%.
CCC(=O)NC1=C(Cl)C(=O)C(NC(=O)CC)=C(Cl)C1=O was read as ELG1 genotoxic 0.8%, Rab9 prom act -3.7%, NPC1 prom act 2.9% and FLuc counter 5.36µM*.
COc1ccc(OC)c(CCNC(=O)Cn2ncc3c([nH]c4ccccc43)c2=O)c1 was read as FLuc counter -0.5%.
N#CC1=C2C=Cc3ccccc3N2CCCC1=O was read as KinaseGlo FLuc -15.3%, ELG1 genotoxic inconclusive, Rab9 prom act 2.82µM*, SMN2 splice up 23.1%, NPC1 prom act 2.24µM* and FLuc counter 10.7µM*.
Screening O=C(N/N=C/c1ccc(F)cc1)c1ccc(Br)cc1 returned KinaseGlo FLuc 1.7%, ELG1 genotoxic 14.2%, Rab9 prom act 26.8%, SMN2 splice up 6.7%, NPC1 prom act 23.2% and FLuc counter 9.53µM*.
For O=C(Nc1nc(-c2nc3ccccc3s2)cs1)c1ccco1 the results were KinaseGlo FLuc -1.4%, ELG1 genotoxic inconclusive, Rab9 prom act inconclusive, SMN2 splice up 22.4µM*, NPC1 prom act inconclusive and FLuc counter inconclusive.

Screens (PubChem BioAssay)
